Assay results from the supplement of paper PMC10515830.
Where a name gives a salt, the structure may show the parent alone.

Columns and labels:
Conditions in all cases: 10 µM; exposure time 6 h
[1] = system: Danio rerio larvae (5 dpf); test: difference in excitability vs DMSO (percentage points); higher = more excitable than DMSO
Outline: (§1)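 In 96-well plates, 48 wild-type zebrafish larvae aged 5 dpf per compound received 100 µL egg water with library compound at 10 µM final for 6 h. Three hours into this, a 3-h programme of moving lines and 100 ms, 400Hz tones ran at 28.5 ℃ while plates were photographed every 6 s. Z-LaP Tracker scored the behaviours, and each is given as the compound mean minus the vehicle control mean in percentage points.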

[2] = system: Danio rerio larvae (5 dpf); test: difference in startle response vs DMSO (percentage points); higher = stronger startle than DMSO
Outline: as §1

[3] = system: Danio rerio larvae (5 dpf); test: difference in activity during first hour vs DMSO (percentage points); higher = more activity than DMSO
Outline: as §1

[4] = system: Danio rerio larvae (5 dpf); test: difference in habituation to acoustic stimuli vs DMSO (percentage points); higher = more habituation than DMSO
Outline: as §1

[5] = system: Danio rerio larvae (5 dpf); test: difference in combined optomotor response to red, green and blue moving lines vs DMSO (percentage points); higher = stronger optomotor response than DMSO
Outline: as §1

Row | SMILES | difference in excitability [1] | difference in startle response [2] | difference in activity during first hour [3] | difference in habituation to acoustic stimuli [4] | difference [5]
1 | CC[C@H](C)C(=O)O[C@H]1C[C@H](O)C=C2C=C[C@H](C)[C@H](CC[C@@H](O)C[C@@H](O)CC(=O)O)[C@H]21 [Pravastatin (sodium salt)] | 1.5 | 5.8 | 9.55 | -2.28 | 1.82
2 | CNC(=O)c1cnn(-c2nc(N)c3ncn([C@@H]4O[C@H](CO)[C@@H](O)[C@H]4O)c3n2)c1 [Regadenoson] | -3.36 | 0.153 | 6.41 | -0.999 | 3.31
3 | CCCSc1ccc2[nH]c(NC(=O)OC)nc2c1 [Albendazole] | 17.3 | 4.02 | 4.4 | 0.0113 | 3
4 | C[C@@H]1C/C=C/C=C/C=C/C=C/[C@H](O[C@@H]2O[C@H](C)[C@@H](O)[C@H](N)[C@@H]2O)C[C@@H]2O[C@](O)(C[C@@H](O)C[C@H]3O[C@@H]3/C=C/C(=O)O1)C[C@H](O)[C@H]2C(=O)O [Natamycin] | 2.79 | -1.51 | 0.445 | 3.82 | 3.97
5 | COC[C@H]1C[C@@H](c2nc(-c3ccc4c(c3)COc3cc5c(ccc6nc([C@@H]7CC[C@H](C)N7C(=O)[C@@H](NC(=O)OC)C(C)C)[nH]c65)cc3-4)c[nH]2)N(C(=O)[C@H](NC(=O)OC)c2ccccc2)C1 [Velpatasvir] | 10.1 | 2.08 | 2 | -1.59 | 0.589
6 | NC[C@@H]1O[C@@H](O[C@H]2[C@H](O)[C@@H](O[C@H]3O[C@H](CO)[C@@H](O)[C@H](N)[C@H]3O)[C@H](N)C[C@@H]2N)[C@@H](O)[C@H](O)[C@H]1O [Kanamycin A (sulfate)] | 8.55 | -4.02 | 4.22 | 3.45 | 4.39
7 | CC(CCc1ccccc1)NCC(O)c1ccc(O)c(C(N)=O)c1 (stereo not given) [Labetalol (hydrochloride)] | 3.49 | 0.137 | 5.09 | 3.73 | -2.36
8 | CC(=O)Oc1ccccc1C(=O)O [Aspirin] | -1 | 2.44 | 2.02 | 1.42 | 2.52
9 | CN(C)CCC(c1ccc(Cl)cc1)c1ccccn1 (stereo not given) [Chlorpheniramine (maleate)] | 1.12 | -4.13 | -11.1 | -6.14 | -4.02
10 | CC(C)N1CCN(c2ccc(OCC3COC(Cn4cncn4)(c4ccc(Cl)cc4Cl)O3)cc2)CC1 (stereo not given) [Terconazole] | 18 | -1.46 | 2.36 | -6.11 | 0.243
11 | CC/C=C\C/C=C\C/C=C\C/C=C\C/C=C\CCCC(=O)OCC [Eicosapentaenoic Acid ethyl ester] | 11.7 | 2.48 | -7.19 | 3.98 | 7.27
12 | CN(CCOc1ccc(NS(C)(=O)=O)cc1)CCc1ccc(NS(C)(=O)=O)cc1 [Dofetilide] | -1.01 | -4.06 | 7.17 | 7 | 7.94
13 | O=C(O)C[C@H](O)C[C@H](O)/C=C/c1c(C2CC2)nc2ccccc2c1-c1ccc(F)cc1 [Pitavastatin (calcium salt)] | 10.2 | -3.29 | 4.76 | -3.94 | 13.1
14 | N=C(NCCCCCCNC(=N)NC(=N)Nc1ccc(Cl)cc1)NC(=N)Nc1ccc(Cl)cc1 [Chlorhexidine (hydrochloride)] | 11.8 | -11 | -19.9 | -10.2 | -17.6
15 | N#CC[C@H](C1CCCC1)n1cc(-c2ncnc3[nH]ccc23)cn1 [Ruxolitinib (phosphate)] | -1.61 | 4.35 | 6.14 | -4.72 | 17.9
16 | CC(O)C(O)[C@H]1CNc2nc(N)[nH]c(=O)c2N1 (stereo partly drawn) [(6R)-5,6,7,8-tetrahydro-L-Biopterin (hydrochloride)] | 0.358 | -1.51 | -0.551 | 1.85 | 6.59
17 | CC[C@@H](CO)NCCN[C@@H](CC)CO [Ethambutol (hydrochloride)] | 2.65 | 1.19 | 7 | 4.16 | -3.67
18 | Cc1oncc1C(=O)Nc1ccc(C(F)(F)F)cc1 [Leflunomide] | 20.4 | -4.19 | 4.33 | -10.8 | 2.2
19 | C[C@@H](NCCCc1cccc(C(F)(F)F)c1)c1cccc2ccccc12 [Cinacalcet (hydrochloride)] | -1.68 | 0.605 | 10.2 | -9.83 | -16.5

Row | SMILES | difference in excitability [1] | difference in startle response [2] | difference in activity during first hour [3] | difference in habituation to acoustic stimuli [4] | difference [5]
20 | CN1CCCC(n2nc(Cc3ccc(Cl)cc3)c3ccccc3c2=O)CC1 (stereo not given) [Azelastine (hydrochloride)] | 19.9 | 1.87 | -5.88 | -2.38 | 3.47
21 | CCO/N=C(\C(=O)N[C@@H]1C(=O)N2C(C(=O)[O-])=C(Sc3nc(-c4cc[n+](C)cc4)cs3)CS[C@H]12)c1nsc(NP(=O)(O)O)n1 | 2.56 | 0.685 | 4.29 | -3.93 | -5.35
22 | CC12CC3CC(C)(C1)CC(N)(C3)C2 [Memantine (hydrochloride)] | 4.15 | -1.38 | 1.52 | 2.49 | 3.21
23 | Cc1nc2n(c(=O)c1CCN1CCC(c3noc4cc(F)ccc34)CC1)CCCC2O (stereo not given) [Paliperidone] | 15.4 | 0.117 | 18.6 | 0.732 | 5.58
24 | N=C(N)NC(=O)c1nc(Cl)c(N)nc1N [Amiloride (hydrochloride) (hydrate)] | 10.2 | -1.2 | -3.37 | 2.2 | 2.45
25 | CN1CCC(=C2c3ccccc3CCn3c(C=O)cnc32)CC1 [Alcaftadine] | -1.49 | 3.88 | 20.6 | -3 | -2.52
26 | O=C(NC[C@H]1CN(c2ccc(N3CCOCC3=O)cc2)C(=O)O1)c1ccc(Cl)s1 [Rivaroxaban] | -1.52 | -3.86 | -2.47 | -4.56 | 1.67
27 | C[N+]1(C)CCC(OC(=O)C(O)(c2ccccc2)C2CCCC2)C1 (stereo not given) [Glycopyrrolate] | -0.597 | -8.53 | 7.84 | -7.11 | -2.89
28 | COC(=O)C1=C(C)NC(C)=C(C(=O)OCC(C)C)C1c1ccccc1[N+](=O)[O-] (stereo not given) [Nisoldipine] | 7.56 | -9.87 | 0.119 | -9.06 | -16.9
29 | C[C@H]1CN(C[C@H](Cc2ccccc2)C(=O)NCC(=O)O)CC[C@@]1(C)c1cccc(O)c1 [Alvimopan] | 3.61 | 0.764 | -3.96 | 3.02 | -3.48
30 | CN1CCC[C@@H]1CCO[C@](C)(c1ccccc1)c1ccc(Cl)cc1 [Clemastine (fumarate)] | 26.5 | -6.88 | -0.468 | -2.97 | 6.17
31 | Cc1nnc(SCC2=C(C(=O)O)N3C(=O)[C@@H](NC(=O)Cn4cnnn4)[C@H]3SC2)s1 [Cefazolin (sodium salt)] | 9.87 | -2.79 | 7.43 | -0.463 | 5.77
32 | NC[C@@H](O)c1ccc(O)c(O)c1 [L-(-)-Norepinephrine (bitartrate hydrate)] | 5.69 | -4.59 | 23 | -6.22 | 6.76
33 | COc1cc([C@@H]2c3cc4c(cc3[C@@H](O[C@@H]3O[C@@H]5CO[C@@H](c6cccs6)O[C@H]5[C@H](O)[C@H]3O)[C@H]3COC(=O)[C@H]23)OCO4)cc(OC)c1O [Teniposide] | -5.17 | -1.26 | -12 | 3.62 | -8.33
34 | C=C1/C(=C\C=C2/CCC[C@]3(C)[C@@H]([C@H](C)CCCC(C)(C)O)CC[C@@H]23)C[C@@H](O)C[C@@H]1O [Calcitriol] | 7.32 | -3.08 | -9.65 | 5.79 | -3.39
35 | OB1OCc2cc(F)ccc21 | 13.7 | -1.36 | -11.7 | 2.38 | 4.85
36 | C=C1CCN([C@H](C)[C@](O)(Cn2cncn2)c2ccc(F)cc2F)CC1 [Efinaconazole] | 14.8 | -1.57 | -5.8 | -7.46 | 1.58
37 | CC(C)c1nc(CN(C)C(=O)N[C@H](C(=O)N[C@@H](Cc2ccccc2)C[C@H](O)[C@H](Cc2ccccc2)NC(=O)OCc2cncs2)C(C)C)cs1 [Ritonavir] | -4.63 | 0.564 | 2.31 | 6.79 | 1.78
